We go through ten compounds from the supplement of paper PMC11150407.

The whole screen tested about 3,000 compounds, of which about 45 (2%) showed an effect of 50% or more. This is one part of a sample in which strong results are shown more often than they occur.

The assay concerns MOLM1 and UCSD/AML1 (averaged). In words: cell viability relative to DMSO control (POC); higher = less growth inhibition. The conditions noted are these: 1 µM; 72 h. As to the method:
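Primary viability screen in the 3q26 EVI1-high AML cell lines MOLM1 and UCSD/AML1, compounds at 1 uM for 72 h. ATP CellTiter-Glo read-out given as percent viable over DMSO control (POC), averaged over duplicates. This mapping covers the TimTec NDL-3000 natural derivative library, whose compounds are identified by TimTec catalogue codes (ST...).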
For the compound `CCOC(=O)C1=C(N)Oc2c(c(=O)oc3ccccc23)C1c1ccc(Cl)c(Cl)c1` (stereo not given), the cell viability (usually a read-out of living cells in per cent, often relative to untreated cells) stood at 37.7%.
To `Cc1ccc(C(c2c(O)c3ccccc3oc2=O)c2c(O)c3ccccc3oc2=O)cc1` belongs 102%; to `CC(=O)OC1CCC2(C)C3CCC4(C)C(CC[C@]4(OC(C)=O)C(C)OC(C)=O)C3CC[C@H]2C1` (stereo not given in full), 109%.
For `O.O.OCC1CCCN2CCCCC12.[Cl][Cu][Cl]` (stereo not given), the cell viability is 110%.
Regarding `CCOC(=O)C1=C(N)Oc2c(c(=O)oc3ccccc23)C1c1ccc(Br)cc1` (stereo not given), the cell viability stood at 93%.
For `CN1C(=O)C(=Cc2ccc3c(c2)OCO3)C(=O)N(C)C1=O` the value was 111%; for `CCOC(=O)C1=C(N)Oc2c(c(=O)oc3ccccc23)C1c1ccc(Cl)cc1Cl` (stereo not given), 104%.
For `CCOC(=O)C1=C(N)Oc2c(c(=O)oc3ccccc23)C1c1cccc(Br)c1` (stereo not given) the value was 103%.
To `OCC1N2CCC(CC2)C1(O)O` (stereo not given) belongs 32.3%; to `COCCOC(=O)c1c(C)n(Cc2ccccc2Cl)c2ccc(O)cc12`, 106%.
